Only some compounds are listed: those with a hit (about 2.4% of all), similar ones and a draw of the others.
D2 PAM-1 = positive allosteric modulators of human D2 dopamine receptor | P14416 | HEK293 T-REx D2, calcium flux, EC20 dopamine potentiation | potentiation, % at 10 µM | hit rate 0.34% among 340,000 | AID 485347;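 active = potentiation over 3 SD above the plate norm, cut at about 30% in these data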
Target sequence (P14416 whole entry, looked up): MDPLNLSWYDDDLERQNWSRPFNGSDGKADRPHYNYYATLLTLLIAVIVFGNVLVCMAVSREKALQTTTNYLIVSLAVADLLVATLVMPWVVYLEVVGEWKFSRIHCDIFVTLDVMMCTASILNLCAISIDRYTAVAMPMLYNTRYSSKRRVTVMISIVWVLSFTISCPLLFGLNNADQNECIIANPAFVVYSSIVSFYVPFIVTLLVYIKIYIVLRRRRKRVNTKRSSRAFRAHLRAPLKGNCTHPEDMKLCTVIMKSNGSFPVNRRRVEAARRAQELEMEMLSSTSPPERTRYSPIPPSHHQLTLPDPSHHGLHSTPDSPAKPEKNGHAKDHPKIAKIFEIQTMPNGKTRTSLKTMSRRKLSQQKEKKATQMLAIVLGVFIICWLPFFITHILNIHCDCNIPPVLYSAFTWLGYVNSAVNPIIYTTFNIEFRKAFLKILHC
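Potentiation of an EC20 dopamine calcium response measured kinetically over 180 s, after a preceding 180 s compound-only read flagging agonists. Cells: inducible Hek293 Trex D2 line, 4000/well, cultured overnight at 30 C before dye loading.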
D2 ag-1 = agonists of human D2 dopamine receptor | P14416 | AID 485358 | activation, % at 2 µM | HEK293 T-REx D2 cells, calcium flux agonist mode | hit rate 0.53% among 340,000;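 active = activation over 3 SD above normal in the single-dose calcium agonist read, cut at about 30% in these data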
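Tetracycline-induced HEK293 Trex cells with D2 receptor force-coupled to calcium signaling, plated overnight at 30 C and loaded with no-wash calcium dye. Calcium flux read kinetically for 180 s after compound addition; responses flag agonists.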
D2 PAM-2 = human D2 receptor positive allosteric modulation. P14416. DiscoveRx D2 beta-arrestin cells, luminescence, 90 min; 100% = 57 uM dopamine signal. potentiation, % (no concentration beside the values). hit rate 0.23% among 360,000. AID 624464; in the data active = potentiation above about 50%; inconclusive = mostly about 30% to 49%
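PathHunter D2 cells, attached overnight at 37 deg C, received compound in DMSO plus dopamine at EC20 (50 nM final) for 90 min at 37 deg C. Beta-arrestin recruitment was read as luminescence after 1 h with detection reagent at ambient temperature.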
D2 antagonist = antagonizes the human D2 dopamine receptor; AID 485344; hit rate 2% among 340,000; P14416; HEK293 TREx D2 cells, calcium flux, dopamine EC80; inhibition, % at 10 µM; in the data active = inhibition above about 30%; inactive = below that, where a call was filed
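Calcium flux kinetic readout in an inducible HEK293 TREx D2 line plated overnight at 30 C. After 180 s compound exposure, an EC80 dopamine challenge follows with another 180 s kinetic read to detect antagonism.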
D2 ag-2 = agonists of human D2 dopamine receptor (beta-arrestin). P14416. DiscoveRx PathHunter D2 beta-arrestin, luminescence, 90 min; 100% = 57 uM dopamine signal. activation, % (test concentration not listed). hit rate 0.084% among 360,000. AID 624465; in the data active = activation above about 40%; inconclusive = between about 15% and that limit
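DiscoveRx PathHunter D2 beta-arrestin cells (2,100/well) attached overnight, then compound-stimulated 90 min at 37 C in HBSS/10 mM HEPES/0.1% Tween-20 buffer; beta-galactosidase complementation read by luminescence after 1 h at ambient temperature. Dopamine 57 uM final (EC100) as control.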
Hits are given with their value; i = inactive; ? = inconclusive; nt = no result given; ! = not confirmed by another sample.

SMILES	D2 PAM-1	D2 ag-1	D2 PAM-2	D2 antagonist	D2 ag-2
O=c1cc(-c2c(F)c(F)c(F)c(F)c2F)oc2ccccc12	i	i	i	i	i
O=C(CCCCCN1C(=O)c2ccccc2C1=O)Nc1ccc(F)cc1	i	i	i	34	i
CCc1ccc(NC(=O)C/C(C)=N/NC(=O)COc2ccccc2C)cc1	i	i	i	39.6	i
CC1=C(c2ccc(C)c(C)c2)S(=O)(=O)N=C1N1CCC(C(=O)N2CCC(C)CC2)CC1	i	i	nt	nt	nt
CCOc1ccc(N(Cc2cc3cc(C)ccc3[nH]c2=O)C(=O)c2cccc(Cl)c2)cc1	i	i	nt	nt	nt
CCCc1cc(C(=O)Nc2ccc(F)c(Cl)c2)no1	i	i	i	35	i
COc1ccc(CNC(=O)C2CCCN(S(=O)(=O)c3ccc(-n4cnnn4)cc3)C2)cc1 (stereo unspecified)	i	i	i	36	i
Cc1cc(SCC(=O)Nc2ccc(C(F)(F)F)cc2)nc(=O)[nH]1	nt	i	nt	nt	nt
COc1ccc(Br)cc1/C(C)=N/NC1=NCCN1	i	i	i	32.6	i
COC(=O)c1ccc(CN2C(=O)c3ccccc3C2=O)cc1	i	i	i	i	i
CC(=O)c1ccc(N2CCN(C(=O)c3ccc(-c4ccccc4)cc3)CC2)cc1	i	i	i	i	i
Cc1cc(C)n(CCn2nc(C)cc2C)n1	i	i	i	40.7	i
COc1cc(C(=O)ON=C2C3CC4CC(C3)CC2C4)cc(OC)c1OC	i	i	i	i	44.8
CCOc1ccc(C(=O)N2CCC(c3nc4ccccc4o3)CC2)cc1	i	i	nt	nt	nt
CC1(C)CC(=O)C2=C(C1)N(c1ccccc1)C(=O)C2(O)C(F)(F)F (stereo unspecified)	i	i	i	36	i
O=C(O)c1ccccc1-c1ccccc1C(=O)Nc1ccccc1	i	i	i	i	i
O=C(NNc1nc2cc3c(cc2s1)OCO3)c1cccc(F)c1	i	i	i	40	i
CCOC(=O)c1c(C)[nH]c(C(=O)Cn2nnc(-c3ccccc3Cl)n2)c1C	i	i	i	i	i
CCOc1ccccc1NC(=O)Cc1csc(COc2cccc(C)c2)n1	i	i	nt	nt	nt
O=C(CCCCCn1c(=O)c2sccc2n(Cc2ccc(Cl)cc2)c1=O)NCc1ccc2c(c1)OCO2	i	i	nt	nt	nt
CCn1ccc2cc(S(=O)(=O)N3CCCN(C(=O)Nc4ccc(C)c(F)c4)CC3)ccc21	i	i	nt	nt	nt
CCC(Oc1ccccc1)C(=O)Nc1cc(-c2ccccc2OC)nn1-c1ccccc1 (stereo unspecified)	i	i	nt	nt	nt
Cc1ccc(S(=O)(=O)Nc2cc(C)c(O)c(S(=O)(=O)c3ccc(C)cc3)c2)cc1	i	i	88	i	i
COc1ccc(Nc2nc(Cl)nc(Nc3ccc(OC)cc3OC)n2)c(OC)c1	i	i	i	51	i
N#C/C(C(N)=O)=c1/ccc2c(c1)N1C3=C(CCCC3)CC3CCCCC31N=2 (stereo unspecified)	i	i	i	i	i
SMILES	D2 PAM-1	D2 ag-1	D2 PAM-2	D2 antagonist	D2 ag-2
Cc1ccc(C(=O)Sc2cccccc2=O)cc1	i	i	i	37	i
Oc1ccccc1N1CCN(c2ncnc3scc(-c4ccccc4)c23)CC1	33	i	i	i	i
Cc1nc(/N=C(\N)NC(=O)N2c3ccccc3Sc3ccccc32)nc2ccccc12	i	i	55	i	i
Cc1coc2c1c(C)cc1oc(=O)c(Cc3ccccc3)c(C)c12	i	i	i	42.8	i
CC(C)Oc1ccc(C2CC(=O)N(c3ccc(N(C)C)cc3)C2=O)cc1 (stereo unspecified)	i	i	i	34.0	i
Cc1cccc(C)c1OCC(O)Cn1c2ccccc2c2ccccc21 (stereo unspecified)	i	i	i	i	i
COc1cccc(N2CCN(C3OC(=O)c4ccccc43)CC2)c1 (stereo unspecified)	i	i	i	30	i
Cc1ccc(C)n1-c1ccc(C(=O)NC2CCN(Cc3ccccc3)CC2)cc1	i	i	i	85	i
COc1ccc(C(CNC(=O)c2cccc(S(=O)(=O)Nc3ccccc3OC)c2)N2CCCC2)cc1 (stereo unspecified)	i	i	i	i	i
CC/C(=N\NC(N)=O)c1ccc(OC)c(OC)c1	i	i	i	38	i
COc1cccc(-n2sc3c(c2=S)-c2cc(OC)ccc2NC3(C)C)c1	i	i	i	i	i
COc1ccc(Cl)cc1NC(=O)CSc1nc(-c2ccccc2)c2ccccc2n1	i	i	nt	nt	nt
O=C(NCc1ccc2c(c1)CCN2C(=O)c1ccc(F)cc1)c1ccc(Br)o1	i	i	nt	nt	nt
CN1CCN(C(=O)Cn2c(-c3cccs3)cc3ccccc32)CC1	i	i	nt	nt	nt
CCCNC(=O)CS(=O)(=O)Cc1nc(-c2ccccc2C)oc1C	i	i	i	39.5	i
Cc1cc(C)c(C)c(OCCNCc2ccccc2)c1	i	i	i	75.1	i
O=C(COc1cccc(Cl)c1)N1CCC(c2nc3ccccc3s2)CC1	i	nt	nt	nt	nt
O=c1c(=O)n(-c2ccc(F)c(F)c2)ccn1Cc1ccc(F)cc1Cl	i	i	nt	nt	nt
Cc1ccc(C)c(N2CCN(CCCNC(=O)Cn3c(=O)c4cccn4c4cccnc43)CC2)c1	i	i	i	63	i
COC(=O)c1ccccc1NC(=O)CSc1nnc(-c2cccnc2)o1	nt	i	i	i	i
Cc1ccc(S(=O)(=O)N(C)C)cc1NC(=S)N1CCc2ccccc21	i	i	i	55	i
O=C(/C=C/c1ccccc1)N(c1ccccn1)C1CCCCC1	i	34	i	i	i
CCCn1c(Nc2nc3ccccc3n2C)nc2ccccc21	i	i	i	i	i
CC(C)Oc1ccc(S(=O)(=O)N2CCOCC2)cc1NC(=O)Cc1c(F)cccc1Cl	i	i	i	31	i
CCN1CCN(c2cc(C)c3cc(NC(=O)/C=C/c4ccc(OCCC(C)C)cc4)ccc3n2)CC1	i	i	nt	nt	nt
SMILES	D2 PAM-1	D2 ag-1	D2 PAM-2	D2 antagonist	D2 ag-2
CCOC(=O)c1[nH]c2ccccc2c1NC(=O)c1ccc(OC(C)C)cc1	i	i	nt	nt	nt
C=CCN(c1ccccc1)S(=O)(=O)c1cccc(C(=O)Nc2nnc(SCC)s2)c1	i	i	i	42.6	i
O=C(O)c1ccc(S(=O)(=O)c2ccc3c(c2)C(=O)N(NC(=O)c2ccc(O)cc2)C3=O)cc1	i	i	i	i	i
CN(CCC#N)C(=O)Cn1nc(Cc2ccncc2)c2ccccc2c1=O	i	i	i	35	i
COc1ccc(-c2cc(C(=O)Nc3ccc4c(c3)OCO4)no2)cc1	31.5!	i	i	i	i
CCOc1ccc(C(=O)Nc2ccc(C(=O)OCc3cc(=O)n4c(C)csc4n3)cc2)cc1	i	i	nt	nt	nt
CCCCn1c(Nc2ccccc2)nc2ccccc21	i	i	i	36	i
Cc1ccc(S(=O)(=O)N2CCN(C(=O)COC(=O)/C=C/c3ccc(F)cc3)CC2)c(C)c1	i	i	i	i	i
Cc1ccc(-n2ncc3c(NCCCN4CCOCC4)ncnc32)cc1C	i	i	nt	nt	nt
O=S(=O)(c1ccc(Cl)cc1)c1nc(-c2cccs2)oc1SCc1ccccc1F	i	i	nt	nt	nt

Source: PubChem
